High-throughput results as filed in PubChem BioAssay.
TMEM16A inh = inhibitors of mouse TMEM16A calcium-activated chloride channel | Q8BHY3 | HEK293 TMEM16A/YFP iodide influx fluorescence, ionomycin | normalized B-score (activity score, 25-100; higher = stronger inhibition) at 10 µM | hit rate 1.2% among 310,000 | AID 588511;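 active = ratio plate-corrected score three or more library SD toward inhibition, starting fluorescence score within five deviations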;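 also: score derived from kinetic fluorescence span divided by baseline fluorescence per well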
CRFBP-R2 block = blocks CRF-induced signaling of the CRF-BP/CRF-R2 complex; HEK293 CRF-R2/CRF-BP, CRF-induced calcium fluorescence; inhibition, % at 11.8 µM; hit rate 0.59% among 350,000;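 active = inhibition of the ligand-induced calcium signal above about 50% at the single tested concentration, limit read from the data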
RTF Ca sens inh = cardiac RTF calcium desensitization; inhibition, % at 7.15 µM; AID 493244; hit rate 0.12% among 340,000; IANBD-labeled cardiac RTF, Ca2+ fluorescence;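 active = inhibition above the mean inhibition of all tested compounds plus 3 SD, cut at about 17% in these data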;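 also: assay run at fixed EC70 calcium of 1.6 mM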
TMEM16A act = activates or potentiates the mouse TMEM16A chloride channel. HEK293 TMEM16A/YFP-H148Q/I152L, iodide quench fluorescence; stronger effect = lower value. B-score at 10 µM. hit rate 0.3% among 340,000. AID 623877;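 active = fluorescence-ratio B-score plate-corrected deviation score at least 3 library SD below zero, with starting fluorescence score within 5 deviations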;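 also: channel opened by trigger with iodide after compound preincubation; score built on the fluorescence ratio of max minus min over baseline; more negative score means more quench and so TMEM16A activation or potentiation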
RTF Ca sens act = increases calcium sensitivity of human cardiac regulated thin filaments; P19429+P45379; IANBD-labeled TnC RTF fluorescence at EC20 calcium; 0% EC20 calcium, 100% full calcium; activation, % at 7.2 µM; hit rate 0.24% among 340,000;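 active = activation above the mean over all tested compounds plus 3 SD, cut at about 30% in these data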;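 also: rise in fluorescence read as greater calcium sensitivity of cardiac thin filaments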
CRFR2-BP ag = agonists of human CRF-binding protein/CRF-R2 receptor complex. HEK293 CRF-R2/CRF-BP, calcium dye fluorescence (FLIPR); percent of saturating CRF peptide response. activation, % at 13.2 µM. hit rate 0.46% among 350,000;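 active = activation of at least 50%, plus an integration ratio under a set limit after plate pattern correction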;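 also: plate controls were neutral control wells without compound for no effect and CRF at EC100 for full effect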
TMEM16A reconf = re-confirmation of mouse TMEM16A chloride channel inhibitors; inhibition, % at 10 µM; hit rate 39% among 2,300; shares compounds with TMEM16A inh; AID 652189; HEK293 TMEM16A/YFP-H148Q, iodide quench fluorescence; ionomycin added to raise cell calcium;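 active = mean duplicate percent inhibition, scaled so buffer wells are 0 and the reference blocker 100, over three buffer SD above buffer mean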
HEK293 Ca mobil = calcium mobilization counter-screen hit for TMEM16A inhibitor series | shares compounds with TMEM16A inh | TMEM16A/YFP HEK293, Fluo4 calcium mobilization | calcium response (% of ionomycin), % at 10 µM | hit rate 2% among 2,300 | AID 652231;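 active = duplicate-averaged calcium signal over 20% of the ionomycin maximum, relative to buffer baseline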;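 also: each well's signal is peak minus trough fluorescence divided by its pre-addition baseline; 0% = buffer wells and 100% = ionomycin wells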
YFP-HEK293 quench = counter-screen for TMEM16A inhibitors: effect in parental YFP-HEK293 cells | shares compounds with TMEM16A inh | iodide YFP quench, ionomycin | YFP ratio F(max-min)/F0 at 10 µM | 2,300 tested, under 10 active | AID 652233;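 active = yellow fluorescent protein signal ratio exceeding the buffer control mean by over 5 SD of those controls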;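 also: ratio is mean of duplicate wells from kinetic YFP trace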
ClC-1 rat inh = blocks the rat ClC-1 voltage-dependent chloride channel. shares compounds with TMEM16A inh. CHO ClC-1-YFP, iodide influx fluorescence quench; iodide control reads 0, buffer control 100. ratio percent, % at 10 µM. 2,300 tested, under 10 active;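 active = duplicate-mean ratio percent above the mean of iodide-only control wells, which defines zero, plus 5 of their SD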;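 also: higher percent means stronger block of ClC-1 iodide influx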
Target sequence (P35524 whole entry, looked up): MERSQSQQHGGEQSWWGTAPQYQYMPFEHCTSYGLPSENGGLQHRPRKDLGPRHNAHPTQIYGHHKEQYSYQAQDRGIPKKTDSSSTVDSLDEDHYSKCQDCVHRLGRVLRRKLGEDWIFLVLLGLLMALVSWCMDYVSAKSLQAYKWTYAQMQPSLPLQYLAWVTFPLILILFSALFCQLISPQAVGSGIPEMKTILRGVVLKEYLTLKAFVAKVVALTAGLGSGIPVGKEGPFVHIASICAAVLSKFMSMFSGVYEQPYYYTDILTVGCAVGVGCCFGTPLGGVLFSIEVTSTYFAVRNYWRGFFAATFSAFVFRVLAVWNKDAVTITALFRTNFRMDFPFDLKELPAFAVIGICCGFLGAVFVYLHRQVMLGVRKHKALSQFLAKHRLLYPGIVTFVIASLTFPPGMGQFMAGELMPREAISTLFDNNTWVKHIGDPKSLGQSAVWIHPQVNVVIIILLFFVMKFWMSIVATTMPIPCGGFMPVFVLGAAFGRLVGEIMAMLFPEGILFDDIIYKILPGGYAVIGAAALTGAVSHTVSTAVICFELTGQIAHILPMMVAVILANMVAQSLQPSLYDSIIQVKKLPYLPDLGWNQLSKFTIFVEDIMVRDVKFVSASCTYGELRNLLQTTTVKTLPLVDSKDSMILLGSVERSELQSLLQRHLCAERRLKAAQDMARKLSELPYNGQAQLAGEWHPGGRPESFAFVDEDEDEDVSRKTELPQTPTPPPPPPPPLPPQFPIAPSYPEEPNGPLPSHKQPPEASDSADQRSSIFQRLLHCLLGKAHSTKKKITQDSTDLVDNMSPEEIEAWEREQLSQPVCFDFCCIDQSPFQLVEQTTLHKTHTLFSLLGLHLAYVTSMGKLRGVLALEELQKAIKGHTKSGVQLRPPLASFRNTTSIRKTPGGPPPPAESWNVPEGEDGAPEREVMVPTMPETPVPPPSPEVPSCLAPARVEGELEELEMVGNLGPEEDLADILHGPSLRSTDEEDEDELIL
Numbers without * were called inactive. An excerpt weighted towards active compounds, which were near 2.4% of everything screened.

Screening COc1ccc(Nc2nc(N3CCCCC3)c3ccccc3n2)cc1 returned TMEM16A inh 100*, CRFBP-R2 block -15, RTF Ca sens inh -3, TMEM16A act inactive, RTF Ca sens act 7, CRFR2-BP ag 0, TMEM16A reconf 20%*, HEK293 Ca mobil inactive, YFP-HEK293 quench -1.3 and ClC-1 rat inh -29.
Screening Cc1ccc(-n2c(C)cc(C(=O)COC(=O)c3c(C)noc3C)c2C)cc1 returned TMEM16A inh 100*, CRFBP-R2 block 26, RTF Ca sens inh -10, TMEM16A act inactive, RTF Ca sens act -5, CRFR2-BP ag 1, TMEM16A reconf inactive, HEK293 Ca mobil inactive, YFP-HEK293 quench -0.97 and ClC-1 rat inh -16.
Screening COC(=O)C1(NC(=O)CNC(=O)OCc2ccccc2)CCCC1 returned CRFBP-R2 block 12, RTF Ca sens inh 0, TMEM16A act inactive, RTF Ca sens act -7 and CRFR2-BP ag 1.
`CCC(C)(C)n1nnnc1C(c1cccnc1)N1CCN(c2cccc(C(F)(F)F)c2)CC1` (configuration not stated) gave TMEM16A inh inactive, CRFBP-R2 block -18, RTF Ca sens inh -14, TMEM16A act inactive, RTF Ca sens act -7 and CRFR2-BP ag -1.
`COc1ccc(S(=O)(=O)Nc2ccc(Cc3ccncc3)cc2)cc1C` gave TMEM16A inh inactive, CRFBP-R2 block -2, RTF Ca sens inh -6, TMEM16A act inactive, RTF Ca sens act -1 and CRFR2-BP ag 1.
For CCOC(=O)C1CCCN(S(=O)(=O)c2ccc(S(=O)(=O)N(CC)CC)cc2)C1 (configuration not stated) the results were TMEM16A inh 25*, CRFBP-R2 block 18, RTF Ca sens inh -5, TMEM16A act inactive, RTF Ca sens act 2, CRFR2-BP ag 1, TMEM16A reconf inactive, HEK293 Ca mobil inactive, YFP-HEK293 quench -0.97 and ClC-1 rat inh -20.
COc1ccc(NC(=O)c2ccc3nccnc3c2)cc1 was read as TMEM16A inh 100*, CRFBP-R2 block 6, RTF Ca sens inh -2, TMEM16A act inactive, RTF Ca sens act 4, CRFR2-BP ag -1, TMEM16A reconf inactive, HEK293 Ca mobil inactive, YFP-HEK293 quench -1.1 and ClC-1 rat inh -5.
`C#CC[N+](C)(C)CCCCCCCCCC` gave TMEM16A inh inactive, CRFBP-R2 block -4, RTF Ca sens inh -15, TMEM16A act inactive, RTF Ca sens act 17 and CRFR2-BP ag 8.
For Cc1c(/C=N/NC(=O)c2ccccc2O)c2ccccn2c1C(=O)c1ccc(F)cc1 the results were TMEM16A inh 100*, CRFBP-R2 block -17, RTF Ca sens inh -5, TMEM16A act inactive, RTF Ca sens act 5, CRFR2-BP ag 5, TMEM16A reconf 34%*, HEK293 Ca mobil inactive, YFP-HEK293 quench -0.92 and ClC-1 rat inh -14.
Screening Cc1oc2cc3oc(=O)c(CCC(=O)NC4CC4)c(C)c3cc2c1C returned TMEM16A inh 25*, CRFBP-R2 block -7, RTF Ca sens inh -2, TMEM16A act inactive, RTF Ca sens act 5, CRFR2-BP ag 0, TMEM16A reconf inactive, HEK293 Ca mobil inactive, YFP-HEK293 quench -0.78 and ClC-1 rat inh -15.
CN(C)CCP(=O)(c1ccccc1)c1ccccc1 was read as TMEM16A inh inactive, CRFBP-R2 block 8, RTF Ca sens inh 1, TMEM16A act inactive, RTF Ca sens act 5 and CRFR2-BP ag 0.
